Screening data (PubChem)
TRHR agonist = qHTS for Small Molecule Agonists and Allosteric Enhancers of Human TRH Receptor: Primary Screen for Agonists. activation, % at 2 µM. Thyrotropin-releasing hormone receptor (Homo sapiens), P34981. 0.18% of 360,000 active. AID 493084, 2011. TRHR cells, calcium flux fluo-8, FDSS agonist mode
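Steps: seed TRHR cells overnight; add fluo-8 no-wash Ca dye, RT 30 min–1.5 h; record 10 s baseline; pin-transfer compounds; monitor fluorescence 1 cycle/s for the agonist window. Calcium increases flag candidate agonists.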
TRHR enhancer = qHTS for Small Molecule Agonists and Allosteric Enhancers of Human TRH Receptor: Primary Screen for Enhancers; Thyrotropin-releasing hormone receptor (Homo sapiens), P34981; TRHR cells, fluo-8 calcium fluorescence, EC20 TRH enhancement; enhancement, % at 2 µM; 0.66% of 360,000 active; AID 493056, 2011; in the data active = enhancement above about 30%
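Enhancer read-out: after compound pinning and an initial kinetic agonist-mode read, an EC20 of TRH (10 nM final) was injected and fluo-8 calcium signal (Ex 480/Em 530) followed at 1 s/cycle for 100 cycles in TRHR-expressing cells.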
D1 antag = Antagonist of Human D 1 Dopamine Receptor: qHTS; D(1A) dopamine receptor (Homo sapiens), P21728; HEK293 TREx D1 cells, calcium flux, dopamine EC80; stronger effect = lower value; activity change, negative = inhibition, % at 10 µM; 3.2% of 360,000 active; AID 504652, 2011; in the data active = activity change below about -30%
Target sequence (P21728 whole entry, looked up): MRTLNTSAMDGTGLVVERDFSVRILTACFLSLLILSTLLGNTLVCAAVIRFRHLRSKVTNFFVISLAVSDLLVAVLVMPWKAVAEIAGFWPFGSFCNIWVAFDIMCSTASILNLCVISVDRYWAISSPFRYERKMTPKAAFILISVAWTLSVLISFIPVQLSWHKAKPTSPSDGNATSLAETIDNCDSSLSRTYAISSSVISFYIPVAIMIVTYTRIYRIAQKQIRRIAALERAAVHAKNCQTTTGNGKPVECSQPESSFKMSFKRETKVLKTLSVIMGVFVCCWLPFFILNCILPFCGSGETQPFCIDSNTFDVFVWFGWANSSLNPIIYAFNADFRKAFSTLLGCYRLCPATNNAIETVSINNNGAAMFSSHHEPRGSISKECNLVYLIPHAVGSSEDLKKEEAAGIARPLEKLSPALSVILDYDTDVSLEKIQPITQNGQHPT
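Using tetracycline-induced force-coupled D1 Hek293 cells and a calcium dye, signals were followed for 180 s after compound, then for 180 s after EC80 dopamine, to detect inhibitors.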
D1 ag = Allosteric Agonists of the Human D1 Dopamine Receptor: qHTS; HEK293 T-REx D1 cells, calcium flux, agonist mode; activation, % at 2 µM; 1% of 360,000 active
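Tetracycline-induced HEK293 TREx D1 cells, force-coupled to calcium signalling, were dye-loaded with a no-wash calcium kit. Compound was pin-added after a 10 s baseline. Fluorescence was read kinetically at 1 cycle/s for 180 s, with calcium rises flagged as agonism.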
D1 PAM = Potentiators of Human D1 Dopamine Receptor: qHTS; HEK293 TREx D1 cells, calcium flux, dopamine EC20 potentiation; potentiation, % at 10 µM; 0.036% of 360,000 active; in the data active = potentiation above about 30%
GRP78 ERSR act = qHTS for Inducers of the Endoplasmic Reticulum Stress Response (ERSR) in Human Glioma: qHTS; 0.02% of 420,000 active; Potency, µM, hits mostly activators; AID 602332, 2012; U87-MG GRP78 promoter luciferase reporter, 16 h; active = well fitted activation curve with a large enough effect; inconclusive = small, poorly fitted or top-dose-only effect; inactive = no such curve, though single readings can be large or run the other way; note: series mostly up to about 76 µM; nearly all actives have a fitted effect of over 35% in size
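ERSR induction read as luciferase luminescence (Bright-Glo, 10 min at room temperature) in stably transfected human U87-MG glioma cells exposed to compounds for 16 h, using GRP78 as sensor.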
Each line names hits and unclear results; the compound was inactive in the other large screens; ! = repeats disagree. Most compounds without a hit are left out; they make up all but 4% or so of the library. Cut-off read from the data, not from the text of the source, unless noted: active = activation above about 30%; inactive = the rest.

Cc1noc(C)c1CN(C(=S)NC(C)C)c1ccccc1	D1 antag -32
COc1ccc(CNCCC(c2ccc(OC(C)C)cc2)c2ccccc2OC)cc1 (configuration not stated)	D1 ag 35
Cc1ccccc1OCC(=O)NNC(=O)Nc1ccc(Cl)cc1	none
Cc1ccc(NC(=S)NC2CCN(Cc3ccccc3)CC2)cc1	D1 antag -64
CCOC(=O)Cc1csc(NC(=O)NC2(C(F)(F)F)Oc3ccc(Cl)cc3O2)n1 (configuration not stated)	none
O=C(c1ccc(COc2ccccc2Cl)o1)N1CCCC1	none
O=c1[nH]c(/C=C/c2ccccc2Cl)nc2ccccc12	none
O=Nc1c(O)n(Cc2cccc(C(F)(F)F)c2)c2ccccc12	D1 ag 69
CCOC(=O)c1c(-c2ccccc2)c2cc(OC)ccc2n1CCCN(C)C	D1 ag 31
CN(C)c1ccc(/C=C/c2cc[n+](C)cc2)cc1	none
CCS(=O)(=O)c1ncc(Cl)c(C(=O)N2CCN(c3cccc(Cl)c3)CC2)n1	D1 antag -30.6
N#Cc1ccc(S(=O)(=O)N2CCCN(c3ccc(C(F)(F)F)cn3)CC2)cc1	D1 antag -35.7
O=S(=O)(NCCc1ccc(Cl)cc1)c1ccc(N2CCCCS2(=O)=O)cc1	D1 antag -35
Cc1c(NC(=O)COC(=O)c2ccccc2O)c(=O)n(-c2ccccc2)n1C	none (no result: TRHR agonist, TRHR enhancer, D1 antag, D1 ag, D1 PAM)
COc1ccc(NS(=O)(=O)c2cc3c(cc2C)NC(=O)CO3)c(OC)c1	D1 antag -57.8!
O=C(Nc1ccc(NC(=O)c2cccc([N+](=O)[O-])c2)cc1)c1cccc([N+](=O)[O-])c1	none
O=C(CCCCCN1C(=O)c2cccc3cccc(c23)C1=O)NC1CCS(=O)(=O)C1 (configuration not stated)	D1 antag -31
CC(C)C(NC(=O)c1ccoc1)c1nnc2n1CCN(Cc1ccc3c(c1)Cc1ccccc1-3)CC2 (configuration not stated)	none (no result: TRHR agonist, TRHR enhancer, D1 antag, D1 ag, D1 PAM)
COc1ccc(N2CCN(CCCNC(=O)Cn3c(=O)c4cccn4c4cccnc43)CC2)cc1	none
CNc1nc(-c2ccc([N+](=O)[O-])cc2)cs1	none
COc1cccc(N/C(=N/C(=S)Nc2ccc(C)cc2C)Nc2nc(C)cc(C)n2)c1	D1 antag -61
COc1ccc(C(CC(=O)O)c2ccc3c(c2)OCO3)cc1 (configuration not stated)	none
COC(=O)N1C(=O)[C@](c2ccc(OC)cc2)(C(C)C)N1C(=O)OC	none
O=C(O)CCCN1C(=O)NC2NC(=O)NC21 (configuration not stated)	D1 antag -31.4
O=C(NC1CC(=O)N(c2cccc(F)c2)C1)c1cccs1 (configuration not stated)	none (no result: D1 antag)
C=CCNC(=O)c1ccc(CN2CCC(Cc3ccccc3)CC2)cc1	D1 antag -58.3
COc1ccc(CCNC(=O)CCCn2nc(C)c([N+](=O)[O-])c2C)cc1OC	none
CC(NC(=O)C12CC3CC(CC(C3)C1)C2)c1ccc(F)cc1 (configuration not stated)	D1 antag -51.4
OC(CCCN1CCC(O)(c2ccc(Cl)cc2)CC1)c1ccc(F)cc1 (configuration not stated)	D1 antag -36.8, D1 ag 31.8
COc1ccc(C)cc1NC(=O)COC(=O)Cc1ccc(-c2ccccc2)cc1	D1 antag -36
COc1ccc(CNC(=O)CSCc2c(F)cccc2Cl)cc1	none
COC(=O)c1cc2n(n1)CCN(Cc1ccccc1Cl)C2=O	TRHR enhancer 32.1
CN1CCN(c2ncc3c(n2)CCN(Cc2ccc(Br)s2)C3)CC1	D1 antag -41
O=[N+]([O-])c1ccc(Nc2ccc3ccccc3c2)nc1	D1 antag -34
CN(Cc1cnccn1)Cc1nc(Cc2ccccc2Cl)no1	none
CCOc1nc(NC(=O)NS(=O)(=O)c2ccccc2F)nc(-c2ccccc2)n1	D1 antag -31
Cc1ccc(C)c(N2CCN(C(=O)C3CCN(C(=O)c4cc5sccc5n4C)CC3)CC2)c1	D1 antag -65
N#Cc1ccc(-c2csc(NC(=O)/C=C/c3cccs3)n2)cc1	D1 antag -44
Cc1ccc(C2(c3noc(CN4C[C@@H](C)O[C@@H](C)C4)n3)CCCC2)cc1	none
C=C(C)C(=O)Nc1cccc(C2=NOC3(C2)C[C@H](C(N)=O)N(C(=O)CC)C3)c1 (some centres not stated)	none
O=C(CNC(=O)C1CCCCC1)NNC(=O)c1ccc(Cl)cc1Cl	none
COc1ccc(N2CCN(C(=O)CCc3ccccc3)CC2)cc1	none
COc1nnc(-c2ccc(N3CCCCC3)c(NC(=O)c3ccccc3)c2)c2ccccc12	none
COc1ccc(CCNC(=O)Cn2nc(C)c3c(C)n(-c4ccc(C)cc4)nc3c2=O)c(OC)c1	D1 antag -43.0
CC1(C)C(=O)OC(c2ccc([N+](=O)[O-])cc2)C(C)(C)C1=O (configuration not stated)	D1 antag -31.6
CCOC(=O)Cc1csc(NC(=O)c2ccc(NC(C)=O)cc2)n1	none
CCCCN(C)Cc1cc(=O)oc2ccc3ccccc3c12	none
COC(=O)[C@]1(C)N[C@H](CN(C)C(=O)c2ccc(F)cc2)[C@@H]2C(=O)N(Cc3ccccc3)C(=O)[C@@H]21	none (no result: TRHR agonist, TRHR enhancer, D1 antag, D1 ag, D1 PAM)
N#Cc1ccc2c(c1)C[C@]1(c3ccsc3)OC3=C(C(=O)OC4(CCCCC4)C3)C2O1	D1 antag -32 (no result: GRP78 ERSR act)
Cc1ccccc1CSc1nc2c(sc3ccccc32)c(=O)n1CCCOC(C)C	none
Cc1ccc(NC(=O)CS(=O)CC(=O)N(c2ccccc2F)C(C)C(=O)NC2CCCC2)cc1 (configuration not stated)	none
Cc1cc(C(=O)COC(=O)c2ccc(O)cc2)c(C)n1-c1ccccc1F	D1 antag -30.0
COc1cc(CNc2ccc3[nH]c(=O)[nH]c3c2)cc(Cl)c1OCc1ccc(F)cc1	none
C#CCOCCOCCOCCNc1nc(N2CCN(C(=O)[C@H]([C@@H](C)CC)n3cc([C@@H](N)CC(C)C)nn3)CC2)nc(N2CCN(C(=O)[C@H](CCCCN)n3cc([C@@H](N)CC(C)C)nn3)CC2)n1	TRHR enhancer 37.5
COc1cccc(/C=N/n2c(C3CCCCC3)n[nH]c2=S)c1O	none
CCOc1ccc(NC(=O)Nc2cnccn2)cc1	TRHR enhancer 36
COc1cccc(CN2CCN(C(c3ccccc3)c3ccccc3)CC2)c1O	none
O=C(O)CNC(=O)CC1S/C(=N/N=C2/NC(=O)CS2)NC1=O (configuration not stated)	D1 antag -30.4
COC(=O)C1C2CCC(C2)C1C(=O)OCC(=O)c1ccc(C)cc1 (configuration not stated)	none
CC(OC(=O)CCCN=C1NS(=O)(=O)c2ccccc21)C(=O)Nc1ccccc1F (configuration not stated)	D1 antag -39
CCOC(=O)c1c(-c2ccccc2)oc2ccc(OCC(O)CNCCN(C)C)cc12 (configuration not stated)	D1 antag -48, D1 ag 45
